KDM4E inh: JMJD2E (human) inhibition; hit rate 1.6% among 230,000; JMJD2E catalytic domain, FDH-coupled NADH fluorescence (FDH is formaldehyde dehydrogenase); Potency, µM (doses to about 57.1 µM), for the others: at the top dose activity change, negative = inhibition, usual class: inhibitors; AID 2147; B2RXH2; active = well fitted inhibition curve with a large enough effect, not every such curve was filed as active; inconclusive = small, poorly fitted or top-dose-only effect, or another doubt; inactive = no such curve, though single readings can be large or run the other way;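 note: 0% = wells with enzyme and -100% = buffer wells without enzyme; nearly all actives have a fitted effect of over 50% in size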
Target sequence (B2RXH2 1-337 limits assumed): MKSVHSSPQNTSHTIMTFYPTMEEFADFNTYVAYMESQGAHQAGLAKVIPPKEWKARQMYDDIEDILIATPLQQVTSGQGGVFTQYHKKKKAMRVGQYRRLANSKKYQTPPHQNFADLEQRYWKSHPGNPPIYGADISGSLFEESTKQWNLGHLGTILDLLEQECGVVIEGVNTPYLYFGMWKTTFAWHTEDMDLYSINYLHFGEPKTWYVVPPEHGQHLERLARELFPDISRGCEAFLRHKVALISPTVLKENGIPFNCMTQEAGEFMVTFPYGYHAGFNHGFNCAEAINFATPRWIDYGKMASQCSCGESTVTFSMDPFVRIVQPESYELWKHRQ
APE1 inh: inhibitors of human APE1 endonuclease. P27695. recombinant APE1, TAMRA/BHQ-2 abasic DNA cleavage fluorescence. Potency, µM (titrated, usually from 65.8 µM), for the others: at the top dose activity change, negative = inhibition, actives largely listed as inhibitors. hit rate 0.35% among 350,000. AID 2517;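 note: plate controls were vehicle for no effect and reference inhibitor for full effect; nearly all actives have a fitted effect of over 55% in size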
Target sequence (P27695 whole entry, looked up): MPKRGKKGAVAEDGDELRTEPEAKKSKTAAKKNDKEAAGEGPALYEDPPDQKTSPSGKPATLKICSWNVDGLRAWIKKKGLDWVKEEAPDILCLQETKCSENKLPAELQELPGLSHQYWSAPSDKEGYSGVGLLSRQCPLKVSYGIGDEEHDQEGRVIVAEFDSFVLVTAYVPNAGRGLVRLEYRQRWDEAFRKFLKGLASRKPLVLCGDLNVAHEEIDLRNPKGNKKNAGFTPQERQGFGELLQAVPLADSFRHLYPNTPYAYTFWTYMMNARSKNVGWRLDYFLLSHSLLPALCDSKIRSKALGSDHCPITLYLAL
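Endonuclease cleavage of a quenched abasic-site DNA duplex (50 nM) by APE1 (0.75 nM) was tracked by TAMRA dequenching. Compounds were preincubated with enzyme 15 min at room temperature; data normalized to buffer-only and DMSO wells plus NSC13755 control.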
L3MBTL1 block: inhibitors of human L3MBTL1. Q9Y468. AlphaScreen L3MBTL1–H3K9me1 peptide binding. Potency, µM (top dose mostly 57.1 µM), for inactives: at the highest dose activity, negative = inhibition, hits mostly inhibitors. hit rate 0.66% among 230,000. AID 485360; note: nearly all actives have a fitted effect of over 60% in size
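First, the protein-peptide complex forms for 30 min at room temperature (L3MBTL1 50 nM, biotinylated H3K9me1 peptide 75 nM). Next, compounds are pin-transferred and incubated 30 min. Finally, AlphaScreen beads are added and read after 30 min.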
RECQ1 helicase: inhibitors of human RECQ1 DNA helicase; Potency, µM (series often up to 57.3 µM), for inactives: top-dose activity, negative = inhibition, actives largely listed as inhibitors; P46063; hit rate 0.54% among 240,000; RECQ1 DNA unwinding, red fluorescence kinetic read;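 note: plate controls were vehicle for no effect and no enzyme for full effect; nearly all actives have a fitted effect of over 30% in size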
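RECQ1T1 50 nM; forked duplex (20 bp + 30-nt ss tails) 200 nM, ATP 2 mM final; pH 8.0, 2 mM MgCl2, 2.5 ug/ml poly(dI-dC); 15 min compound preincubation; discontinuous kinetic read over 2 h at RT.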
TDP1 block: blocks human tyrosyl-DNA phosphodiesterase 1; hit rate 0.28% among 350,000; Potency, µM (top dose mostly 130 µM), without a hit: at the top dose activity change, negative = inhibition, most hits filed as inhibitors; Q9NUW8; recombinant TDP1, AlphaScreen DNA substrate cleavage; note: nearly all actives have a fitted effect of over 40% in size
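Steps: enzyme plus compound, 15 min RT; add biotin/phosphotyrosine-FITC oligonucleotide (15 nM final), react 5 min; add donor/acceptor beads (10 ug/ml final), 10 min; read AlphaScreen. Tdp1 at 1 nM final.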
BLM helicase inh: Bloom syndrome helicase (human) inhibition. P54132. recombinant BLM DNA unwinding, fluorescence dequenching. Potency, µM (series often up to 56.1 µM), inactives show at the top dose activity change, negative = inhibition, hits mostly inhibitors. hit rate 0.2% among 350,000;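 note: plate controls were vehicle for no effect and no enzyme for full effect; nearly all actives have a fitted effect of over 35% in size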
Starred values were filed as active, the others as inactive; i = inactive; ? = inconclusive; nt = no result given; ! = a repeat was not active; [ ] = another dose, or the depositor's remark. Many of the other results were omitted from the sample, so hits are more common in it than they were. Unless noted, calls come from the whole dose curve; as a rule, active = well fitted curve in the direction sought with a large enough effect; inconclusive = small, poorly fitted or top-dose-only effect, or another doubt; inactive = no such curve, though single readings can be large; an effect the other way counts as inactive or inconclusive. Unless noted, % is set by controls: 0 for no effect and ±100 for the full control effect; potency is the fitted concentration of half-maximal effect.

SMILES	KDM4E inh	APE1 inh	L3MBTL1 block	RECQ1 helicase	TDP1 block	BLM helicase inh
O=C(O)c1ccc(O)c2ncccc12	nt	-6%	16µM*	nt	nt	nt
Cc1ccc(-n2c3c(cc(-c4nc(-c5ccc(Cl)cc5)cs4)c2=O)C(=O)CC(C)(C)C3)cc1	nt	nt	nt	nt	-3%	-7%
O=c1cc(-c2cc3ccccc3o2)c2cc(O)ccc2o1	nt	-5%	nt	nt	50µM*	-10%
O=[N+]([O-])c1ccc(/C=N/Nc2ncc(-c3ccccc3)cn2)cc1	5%	-4%	-1%	i	6%	-6%
CO[C@@H]1COC(=O)[C@H](COCc2ccccc2)NC(=O)C/C=C\[C@@H](C)[C@H](OC)COC(=O)[C@@H](C)NC(=O)C/C=C\[C@H]1C	nt	?	nt	-1%[11.5 µM]	11%[21 µM]	-4%[12.4 µM]
COc1ccc(C(NC(C)=O)c2ccc3cccnc3c2O)c(OC)c1 (stereo not given)	22µM*	-2%	?	-6%	8%	-3%
O=c1cc2ncc(-n3cc([N+](=O)[O-])cn3)cn2[nH]1	-24%	?	-5%	?	8.9µM*	-5%
COc1ccc(Nc2nc(N)c3cc(OC)c(OC)cc3n2)cc1	nt	nt	nt	nt	-2%[12.3 µM]	16µM*
S=C(N/N=C/c1ccc2ncccc2c1)Nc1cccnc1	-7%	6%	5%[11.4 µM]	-1%	5%	2%
O=C1OC(c2ccccc2)(c2ccccc2)N2CCN(C(=O)NCc3ccc(F)cc3)CC12 (stereo not given)	nt	nt	nt	nt	0%	nt
NS(=O)(=O)c1ccc(-c2ccc(/C=C3\NC(=S)NC3=O)o2)cc1	nt	-15%	13µM*	nt	nt	-6%
COc1cccc(CN2CCN(C(=O)c3cccc(OC)c3)CC2)c1	nt	37%	-4%	nt	7%	-5%
Oc1ccc(/C=N/Nc2ncnc3c2ncn3Cc2ccccc2)cc1O	10µM*	?	-15%	-19%	11%	-18%
Cc1ccc(-n2ncc3c2CC(C)(C)CC3NC(=O)CCc2ccncc2)cc1 (stereo not given)	nt	-3%	nt	nt	22µM*	2%
C#Cc1ccc([C@H]2C=C(C(=O)O)O[C@@H](OCc3ccc(CO)cc3)C2)cc1	-19%	32µM*	-24%	-13%	nt	-6%
CC12C(=O)N(c3nccs3)C(=O)C1C1C=CC2C1 (stereo not given)	5%	10µM*	?	-20%	22µM*	-5%
O=C(CSc1nnc(-c2ccncc2)n1Cc1ccco1)Nc1ccccc1Cl	3%	-5%	-5%	-14%	3%	-1%
Oc1ccccc1/C=N/NC(=S)NC1CC2CCC1C2 (stereo not given)	25µM*	-4%	?	-8%	9%	-13%
Cc1ccc(S(=O)(=O)N2CCN(c3nc(-c4ccncc4)nc4ccccc34)CC2)cc1	nt	nt	nt	nt	-11%	nt
O=c1cc2ncc(-c3[nH]ncc3[N+](=O)[O-])cn2[nH]1	?	4%	nt	2%	3%	6%
O=C(O)c1ccc(N=N/C(=N\Nc2ccc(C(=O)O)cc2)c2ccccc2)cc1	nt	-11%	?	nt	-4%	nt
CC1CCN(CC(=O)Nc2ccc(S(=O)(=O)N3CCCCC3)cc2)CC1	nt	-6%	12%	nt	3%	-1%
Cc1c(Cl)cccc1N1CC(C)(C)C1=O	5%	-4%	15%	18µM*	-2%	0%
O=C(CN1C(=O)S/C(=C\c2ccc(O)c([N+](=O)[O-])c2)C1=O)Nc1ccc(N2CCOCC2)cc1	nt	?	nt	nt	45µM*	?
Cc1ccc(O)c(-c2n[nH]c3c2C(c2ccc(F)cc2)N(Cc2ccco2)C3=O)c1 (stereo not given)	nt	nt	nt	nt	12%	-9%
SMILES	KDM4E inh	APE1 inh	L3MBTL1 block	RECQ1 helicase	TDP1 block	BLM helicase inh
CCOc1ccc(CCNC(=O)CCCc2nnc3n(C)c(=O)c4sccc4n23)cc1OCC	nt	nt	nt	nt	6%	-1%
CC1CCN(CC(=O)Nc2ccc(N3CCCCCC3)cc2)CC1	22µM*	0%	?	i	12%	0%
CCCCC1=CC2=CC(=O)C(C)(OC(=O)CC)C(=O)C2=CN1c1ccccc1 (stereo not given)	25µM*!	1%[12.4 µM]	nt	-7%[11.5 µM]	-4%[21 µM]	-4%[12.4 µM]
CCN1C/C(=C/c2cccs2)c2nc3ccccc3c(C(=O)O)c2C1	25µM*	1%	-17%	11%	7%	-10%
CC(=C/C=C/C(C)=C/C=C/C=C(C)/C=C/C=C(C)/C=C/C(=O)O)/C=C/C(=O)O	nt	?	nt	-15%	-6%	nt
CC(C)(C)c1nnc(N/N=C/c2ccccc2O)n(N)c1=O	28µM*	2%	16µM*	-18%	8%	0%
COc1ccc(/C=N/Nc2nnc(C)n2N)cc1OC	14µM*	-8%	nt	1%	7%	-8%
Cc1ccc2[nH]c(O)c(N=NC(=O)c3ccc(NS(=O)(=O)c4cccs4)cc3)c2c1	-2%	-1%	nt	-3%	nt	-22%
COCCN(Cc1cc2cc(C)c(C)cc2nc1Cl)C(=O)Nc1ccccc1	10%	-2%	6%	-12%	6%	-11%
CC1CS(=O)(=O)CCN1/N=C/c1ccc([N+](=O)[O-])o1 (stereo not given)	nt	1%[21 µM]	nt	nt	nt	nt
CCCCN(C)CCCNC(=O)Cn1ncc2c3ccccc3n(Cc3cc(C)ccc3C)c2c1=O	nt	nt	nt	nt	10%	-10%
Oc1ccc(/C=N/Nc2nccnc2Cl)c(O)c1	?	-1%	nt	-2%	-1%	-9%
N#CC1=C(N)OC2=C(CCC/C2=C/c2ccoc2)C1c1ccoc1 (stereo not given)	25µM*	14µM*	16µM*	22µM*	nt	37%
CCN1C(=O)c2ccccc2Sc2ccc(NC(=O)Nc3cccc([N+](=O)[O-])c3C)cc21	nt	nt	nt	nt	7%	-2%

Screening data (PubChem)
